± gives the standard deviation of the averaged measurements. Whole data set: some 33,000 sequences, median “E-score (rank enrichment, -0.5 to 0.5)” near -0.0075, cut for the highest 2% near 0.23. The list comes from a sample in which the highest values are over-represented; it also holds similar and randomly drawn sequences.
Each sequence was assayed on WT Max(13-93) synthetic (M65Nle) (assay: PBM 8-mer E-score (E-score (rank enrichment, -0.5 to 0.5)); higher = stronger preferential binding).
Experimental: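 Protein binding microarray (universal PBM chip covering all 10-mers in fixed probe flanks) with chemically synthesized human Max(13-93) bHLH-LZ analogs (not full-length Max) bearing noncanonical residues (hArg, Tha, Aib, Nle at 65) and aromatic Cys staples. Read-out per 8-mer (and its reverse complement): E-score (rank-based enrichment, -0.5 to 0.5) and Z-score of median probe intensity.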

Sequence	PBM 8-mer E-score
GGCACATA	-0.00374 ± 0.019
AGATGTTG	-0.133 ± 0.11
GGGTGTTA	-0.0337 ± 0.14
AAAATAGG	0.031 ± 0.16
GGTTTAAA	0.233 ± 0.043
CATATAGA	0.166 ± 0.049
TTAAATAA	0.12 ± 0.035
AAATATAG	0.238 ± 0.099
ACGTGCCA	0.294 ± 0.025
CCAGTGAA	-0.0413 ± 0.11
ACGCATAG	0.0507 ± 0.032
AGGAGCAA	-0.034 ± 0.032
GGCATGCA	0.0781 ± 0.042
ATGATAAT	0.251 ± 0.078
ACCCAATG	-0.141 ± 0.067
ACACATGA	0.186 ± 0.036
AATAACAG	0.17 ± 0.06
ACGCATGC	0.281 ± 0.04
TGTATACA	0.307 ± 0.074
AACACGCG	0.3 ± 0.08
AACGTGAG	0.132 ± 0.048
CGCAGGCA	-0.131 ± 0.12
ACATGGTA	0.277 ± 0.008
ACATCACA	0.237 ± 0.015
CTTGCAGC	-0.155 ± 0.06

Sequence	PBM 8-mer E-score
ACCCCGCC	0.279 ± 0.035
CGACGCAA	-0.157 ± 0.015
ACGTGTAT	0.4013 ± 0.0019
GTGACACA	0.0907 ± 0.1
AAACATAG	0.21 ± 0.031
GAGCATGC	0.249 ± 0.018
CTGAAGCC	-0.13 ± 0.039
AGTAGAAA	0.184 ± 0.098
AGTATACA	0.155 ± 0.15
AAGACGAC	0.0772 ± 0.12
GGACTGCC	-0.0905 ± 0.19
CGTGTCTC	0.201 ± 0.035
AAATCCAG	-0.00945 ± 0.12
CATGCATC	0.101 ± 0.018
AAATTGTT	0.0622 ± 0.024
AAGGTGCT	0.0391 ± 0.026
CTTTCCAC	0.196 ± 0.17
GTATGAGA	0.109 ± 0.033
CGTATGGA	-0.00324 ± 0.07
ATGTTTAG	0.278 ± 0.063
GCAATGTA	0.0841 ± 0.011
AAAGAGAT	-0.0586 ± 0.1
AATATGAC	0.201 ± 0.057
ACTGCAGT	-0.0688 ± 0.15
CATCATGA	0.0797 ± 0.1

Sequence	PBM 8-mer E-score
CCCTACGG	-0.21 ± 0.015
AAACTCAG	-0.0399 ± 0.035
CGCGAGAA	-0.0592 ± 0.072
AACGTGCT	0.181 ± 0.038
CCGTGCTA	-0.0393 ± 0.0021
GAAAACTC	-0.0313 ± 0.025
ACATGGCG	0.183 ± 0.026
ACGTAACC	0.109 ± 0.1
AAACTACA	0.219 ± 0.021
CATGATGC	0.124 ± 0.073
CGCCCGGA	-0.201 ± 0.068
GATCAACA	-0.0789 ± 0.16
GTGTCTGA	0.00783 ± 0.11
CCATAGAA	0.0354 ± 0.028
GACCGATA	-0.0238 ± 0.067
CAGGCGAC	-0.124 ± 0.082
ACCACATG	0.404 ± 0.012
CTACACGA	-0.00142 ± 0.052
CATATAAA	0.295 ± 0.098
AACACAGG	-0.0563 ± 0.091
TCGTGGCA	0.219 ± 0.1
AAACATAC	0.233 ± 0.027
CGACCCAG	-0.168 ± 0.1
ACAATTCA	0.0972 ± 0.033
ACGCACAG	-0.0926 ± 0.096

Sequence	PBM 8-mer E-score
CACCACTA	0.129 ± 0.17
ACGTGGTG	0.392 ± 0.024
AGTGTTCC	-0.151 ± 0.007
CCCTCCCA	0.262 ± 0.0086
AACGAGAT	-0.133 ± 0.092
AAGGAGCG	-0.0544 ± 0.078
CAAACATG	0.17 ± 0.13
CACTACAG	-0.123 ± 0.011
ATGTGGAC	0.238 ± 0.018
AGCCTGGA	-0.148 ± 0.017
CGTTTTCA	0.106 ± 0.036
CAGTATCG	-0.0719 ± 0.0012
ACATATGT	0.265 ± 0.11
CCTTTCAC	0.0141 ± 0.092
GTGCACAA	-0.0677 ± 0.047
TGAATAAA	0.305 ± 0.013
ACACGCGA	0.157 ± 0.042
CATCTTCG	-0.0197 ± 0.078
ATTCAACA	0.131 ± 0.1
ATTTGAAA	0.124 ± 0.0068
AGCCACAT	0.0887 ± 0.052
CAACTATA	0.119 ± 0.098
CGTGTATC	0.149 ± 0.028
TAGTGCAA	0.023 ± 0.006
GCACGTCC	-0.0119 ± 0.016

Sequence	PBM 8-mer E-score
GCAAACAC	0.156 ± 0.07
ATTTGTTA	0.0868 ± 0.01
ATTAATGA	0.264 ± 0.076
CATGTGGG	0.257 ± 0.075
CTTTCCTA	0.0286 ± 0.077
AATAGGTA	0.195 ± 0.0039
CACACGCC	0.0838 ± 0.085
CCCACGCC	-0.00325 ± 0.11
AGCCGAGG	-0.103 ± 0.058
CCTCGCGA	-0.00258 ± 0.05
CCACGTGA	0.4829 ± 0.002
ATCGCTCC	-0.0658 ± 0.15
GCCTCGAA	-0.199 ± 0.015
CACGTGAA	0.388 ± 0.053
CAACCACG	0.301 ± 0.041
ATTAGGCG	-0.0541 ± 0.021
CACGAGGC	0.252 ± 0.079
AACTACAC	0.282 ± 0.02
ATGATAAG	0.17 ± 0.054
TAGAAATA	0.251 ± 0.07
CTCGCGTC	-0.0607 ± 0.017
GTGTGTAA	0.0936 ± 0.013
AACCATGC	0.162 ± 0.018
CCTACTAA	-0.0419 ± 0.0019
AACGTGTA	0.26 ± 0.0055

Sequence	PBM 8-mer E-score
TATACACA	0.0996 ± 0.085
ATCCCTAC	0.0174 ± 0.027
CCCTATCA	0.0698 ± 0.034
GCAACCAA	0.00549 ± 0.078
AATATGAA	0.279 ± 0.013
ACAAACAA	0.112 ± 0.0055
CATATGCC	0.118 ± 0.036
GACGCGGC	-0.164 ± 0.043
CGCATTAA	-0.00629 ± 0.02
AGATGGCC	-0.092 ± 0.12
CCAAACAC	0.242 ± 0.076
ACGTAAAT	0.0493 ± 0.0072
GCTCGCCA	-0.0485 ± 0.054
CCGTGTTC	0.034 ± 0.081
CAATGTGA	0.179 ± 0.0028
ACTTGGGG	0.0672 ± 0.1
GAATCACA	-0.023 ± 0.11
CTCCCATA	-0.0036 ± 0.067
CTCAAGAA	0.026 ± 0.0068
ATAATCAG	0.256 ± 0.14
CAGCATAG	-0.0673 ± 0.062
CTTTAAGA	0.0629 ± 0.086
GCCGAAAA	0.0297 ± 0.015
AACACATC	-0.0183 ± 0.028
ACGTGTCA	0.3263 ± 0.0031

Sequence	PBM 8-mer E-score
ACATGTTA	0.267 ± 0.008
CCGCCCGG	-0.265 ± 0.039
GGTTTGTA	-0.0081 ± 0.036
TAGGCCAA	-0.0597 ± 0.035
ACTCCGAT	-0.0923 ± 0.047
ATTAAGTG	0.106 ± 0.19
GGTTTGAA	0.145 ± 0.0079
AGATGTGG	0.0747 ± 0.083
ACCTCAAT	-0.0496 ± 0.16
AGTCTGGG	-0.106 ± 0.13
AATGAACG	0.163 ± 0.04
ACGTGAAT	0.239 ± 0.066
CAAATACG	0.138 ± 0.086
ACGGGCTG	-0.16 ± 0.005
ACGTCCCC	0.0319 ± 0.084
CATCTTTA	-0.0556 ± 0.15
TGCACACA	0.0593 ± 0.099
CATCGTGG	-0.0807 ± 0.055
AAAACGGC	0.251 ± 0.16
GATTATAA	0.134 ± 0.066
TACTTGGA	0.0409 ± 0.043
AACCACAG	-0.196 ± 0.12

Reference: the supplement of paper PMC12636033
